This excerpt belongs to a sample that is enriched for hits.
YopH inh: YopH tyrosine phosphatase inhibitors, primary screen, biochemical, fluorescence Ex485/Em525. YopH tyrosine phosphatase [Yersinia enterocolitica]. inhibition, % (concentration not given with the values). hit rate 0.16% among 140,000. AID 898, 2007; in the data active = inhibition above about 50%
RmlCD inh 1536: M. tuberculosis RmlC/RmlD coupled enzyme inhibitors, primary screen, biochemical, compound mixtures, 384-well, from 1536-well plates; RmlC+RmlD coupled enzyme assay, percent inhibition; primary screen in compound mixtures; inhibition, % at 3.6 µM; hit rate 0.03% among 160,000; AID 1533, 2009; in the data active = inhibition mostly above about 34%, no sharp cut-off; inconclusive = no clear call, values can overlap the other calls; inactive = mostly below about 22%
Target sequence (P9WH09 whole entry, looked up): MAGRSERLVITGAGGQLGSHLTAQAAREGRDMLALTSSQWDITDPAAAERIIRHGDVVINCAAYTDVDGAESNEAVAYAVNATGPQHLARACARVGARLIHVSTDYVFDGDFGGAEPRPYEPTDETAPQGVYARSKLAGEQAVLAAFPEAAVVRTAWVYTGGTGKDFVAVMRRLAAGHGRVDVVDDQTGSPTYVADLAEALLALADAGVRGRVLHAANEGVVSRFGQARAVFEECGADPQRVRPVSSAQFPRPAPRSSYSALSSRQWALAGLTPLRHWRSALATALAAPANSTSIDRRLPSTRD
Target sequence (P9WH11 whole entry, looked up): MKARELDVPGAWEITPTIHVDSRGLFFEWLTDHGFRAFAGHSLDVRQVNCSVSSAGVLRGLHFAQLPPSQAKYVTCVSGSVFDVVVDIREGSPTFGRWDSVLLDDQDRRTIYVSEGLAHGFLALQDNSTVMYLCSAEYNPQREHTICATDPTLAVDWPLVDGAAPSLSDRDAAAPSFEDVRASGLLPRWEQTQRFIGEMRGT
An asterisk follows results filed as active; ? = inconclusive; nt = not tested or not shown.

SMILES | YopH inh | RmlCD inh 1536
[O-]/[N+](=C/c1ccc(F)cc1)c1ccccc1 | 53* | -9
Cc1noc(NS(=O)(=O)c2ccc(NC(=O)CCCOc3ccc(Cl)cc3Cl)cc2)c1C | 92* | nt
O=C1CC(N(O)c2ccccc2)C(=O)N1c1cc(Cl)cc(Cl)c1 (centres undefined) | -29 | 15
Cc1ccc(C)c(-n2c3nc(=O)n(C)c(=O)c-3cc3ccccc32)c1 | nt | 13
CCOc1ccc(NC(=S)Nc2ccc3nsnc3c2)cc1 | 84* | -10
COC1=C(c2ccccc2)C(=O)c2ccccc2C1=O | 49 | nt
COCCCn1c(=O)/c(=C\c2ccc(OC(F)F)c(OC)c2)s/c1=C(/C#N)C(=O)NCCOC | nt | 66*
CCOC(=O)c1oc2ccc(Br)cc2c1CSc1nnc(C)s1 | 88* | -2
Cc1c(NC(=O)C(C)OC(=O)C23CC4CC(CC(Br)(C4)C2)C3)c(=O)n(-c2ccccc2)n1C (centres undefined) | nt | -4
C=CCc1cccc2cc(C(=O)Nc3ccc(S(=O)(=O)Nc4nnc(CC)s4)cc3)c(=O)oc12 | 75* | -5
CCC(C)n1c(NC(=O)c2ccccc2)c(C#N)c2nc3ccccc3nc21 (centres undefined) | 14 | nt
CCOC(=O)c1c(C)[nH]c(C2=NNC(=NC3CC3)SC2)c1C | nt | 7
S=c1[nH]nc(C2CCCCC2)o1 | nt | 2
COc1ccc(Oc2c(C)oc3c(CN4CCOCC4)c(O)ccc3c2=O)cc1 | -12 | 5
COc1ccc(C)cc1NC(=O)c1ccc([N+](=O)[O-])cc1[N+](=O)[O-] | nt | -10
Cn1cc(Br)c(NC(=O)/C=C/C(=O)O)n1 | nt | -12
CNc1nc(C23CC4CC(CC(C4)C2)C3)cs1 | nt | -17
COC(=O)CSc1nnc(CNC(=O)c2ccccc2OC)n1C | -38 | 20
CS(=O)(=O)n1nc(-c2ccc(Cl)cc2)nc1N | nt | 8
Cc1ccc(NC2=C(Cl)C(=O)c3ccccc3C2=O)cc1 | 3 | -1
[O-]/[N+](=C\c1cccc(Br)c1)c1ccccc1 | nt | -6
Cc1cc(=O)oc2cc(NS(=O)(=O)c3ccccc3)ccc12 | nt | 43*
C=CC[n+]1ccc(/C=C2\C=Cc3cc(C)ccc3N2CC)c2ccccc21 | nt | 0
O=c1oc2c(CN3CCOCC3)c(O)ccc2c2ccccc12 | 11 | nt
Nc1ccc2c(c1)Cc1ccccc1-2 | -23 | 5
SMILES | YopH inh | RmlCD inh 1536
CC(=O)N(C)C1=C(N2CCOCC2)C(=O)c2ccccc2C1=O | 16 | nt
COc1cccc(/C=N/NC(=O)c2cc3c(OC)cccc3[nH]2)c1OC | -11 | -7
CCOC(=O)/C(=N\Nc1ccccc1)P(=O)(c1ccccc1)c1ccccc1 | nt | 2
CCN(CC(=O)NCc1ccccc1Cl)CC(=O)Nc1c(F)cccc1F | nt | -51
CCOc1cc(/C=N/NC(=O)C(=O)NCCCOC(C)C)cc(Br)c1O | -10 | -6
CCOc1ccc(C(=S)N2CCOCC2)cc1OC | 50* | nt
COCC(C)NCc1ccc(OC)c(Br)c1 (centres undefined) | nt | -10
CCOC(=O)C1=C(C)N[C@@]2(O)c3ccccc3C(=O)[C@@]12O | 35 | 7
Cc1cc(C)n(CC(=O)N2c3ccccc3Sc3ccccc32)n1 | -6 | nt
COc1cc(C2C(C(=O)OC(C)C)=C(C)Nc3[nH]c(=O)[nH]c(=O)c32)ccc1O (centres undefined) | 51* | 13
O=C(CSc1nn(-c2ccc(Cl)cc2)c(=S)s1)NCC1CCCO1 (centres undefined) | nt | 15
O=C(c1cccs1)N1CCN=C1SCc1cccnc1 | 50* | -10
O=C1C(=O)c2cccc3cccc1c23 | -28 | -4
CCc1cccc(NC(=O)Cn2cc(C=O)c3ccccc32)c1 | nt | -8
CC(C)=C(C#N)c1nc2ccccc2s1 | 12 | nt
CCOC(=O)c1c(NC(=O)c2nn(CC)cc2Br)c(C#N)nn1-c1ccccc1 | 52* | 24
CCn1c(C)nc2cc(C(=O)N/N=C/c3ccc(OC)cc3)ccc21 | nt | 4
O=C(CNC(=O)c1ccco1)N/N=C/c1cccs1 | nt | 6
CCOc1cc(CNc2ccc(N3CCCC3)cc2)cc(Cl)c1OC | 74* | nt
Cc1ccc2c(C)[nH]c(=O)cc2c1 | 90* | nt
CCOC(=O)C(NC(=O)NCc1ccc(F)cc1)(OCC)C(F)(F)F (centres undefined) | -15 | -14
Cc1ccc(C(=O)N2CCN(c3cnn(C)c(=O)c3Cl)CC2)cc1 | nt | -1
N#Cc1c(NC(=O)c2cnccn2)sc2c1CCCC2 | -24 | nt
CCN(C(=O)CSc1nc2nc(C)cc(C)n2n1)C1CCS(=O)(=O)C1 (centres undefined) | nt | 7
CC[n+]1ccc2cc(OC)c(OC)cc2c1Cc1ccc(OC)c(OC)c1 | nt | 10
SMILES | YopH inh | RmlCD inh 1536
Cc1ccc(NC(=S)NNC(=O)c2cccc([N+](=O)[O-])c2)cc1Cl | nt | 40
Cc1cccc(N2C(=O)CSC23CCCCC3)c1 | nt | -2
CN1CCc2cc3c(c4c2[C@H]1[C@H](O)c1ccccc1-4)OCO3 | 101* | nt
CN(C)c1ccc(-c2noc(C3CCN(S(=O)(=O)c4cccc(Cl)c4)CC3)n2)cc1 | -32 | -10
CCCc1nnc(NC(=O)c2ccc(N3C(=O)C4C5C=CC(C5)C4C3=O)cc2)s1 (centres undefined) | -21 | nt
Cc1ccc(-c2cc(C(=O)Nc3cc(C)ccc3C)[nH]n2)c(O)c1 | -21 | nt
N#CC(C#N)=c1ccc2c(c1)NC1(CCCCC1)N=2 | 92* | nt
O=c1cc2oc3cc(O)c(O)cc3c(-c3ccccc3O)c-2cc1O | nt | 7
Cc1onc(-c2ccccc2)c1C(=O)NCc1ccccn1 | 53* | -2
O=C1CCC(=O)N1CC(=O)N1c2ccccc2Sc2ccccc21 | 54* | 9
O=C1C(Nc2cccc(O)c2)=C(N2CCCCC2)C(=O)c2ccccc21 | 81* | 1
COc1ccc(C(=O)NCc2nnc(SCC(=O)N3CCC(C)CC3)o2)cc1 | nt | -15
O=C(c1ccc(F)cc1)[C@@H]1[C@@H](C(=O)c2ccccc2)[C@@]2(C(=O)Nc3ccccc32)[C@H]2c3ccccc3C=CN12 | 83* | 4
CCCCOCCCn1c(-c2ccco2)nc2nc3ccccc3nc21 | -40 | 57*
CN(c1ccc(OCC(=O)N2CCOCC2)cc1)S(=O)(=O)c1ccc(Cl)cc1 | nt | 21
O=C1C(Nc2ccccc2)=C(N2CCCCC2)C(=O)c2ccccc21 | 98* | -4
CCC(OC(C)=O)c1cc2c(cc1[N+](=O)[O-])OCCO2 (centres undefined) | nt | -20
O=C(C1=C(c2ccccc2)C(=O)c2ccccc2C1=O)c1ccccc1 | -30 | -9
CC(=O)Nc1sc(N/N=C/c2ccc(C)cc2)nc1-c1ccc(C)cc1 | nt | -6
CCN(CC(=O)Nc1ccccc1OC)C(=O)COc1ccc2ccccc2c1 | -10 | -5
Cc1nn(-c2ccccc2)nc1C(N)=O | nt | -7
Cc1oc2c(c1C(=O)c1ccccc1)C(=O)C(=O)c1ccccc1-2 | 89* | nt
COC(=O)c1cccc(NC(=O)CN2CCN(Cc3ccccc3)CC2)c1 | -14 | 6
O=C1Cc2ccccc2C(=O)N1CCc1ccccc1 | 100* | 8
COc1cccc(NC(=S)/C(=C(\[O-])c2ccc([N+](=O)[O-])cc2)[n+]2ccccc2)c1 | nt | 3
CCOC(=O)/C(N=Nc1ccc(F)cc1)=C(/O)c1ccc([N+](=O)[O-])cc1 | 62* | 10

Bioassay records: PubChem BioAssay, several laboratories
